# From PubChem BioAssay
# GCN5L2 inh: qHTS Assay for Inhibitors of GCN5L2 | GCN5L2 HAT assay, ThioGlo1 CoA-SH fluorescence | Potency, µM (titrated, usually from 58.9 µM), for inactives: at the top dose activity change, negative = inhibition, actives largely listed as inhibitors | 390,000 compounds, 0.21% hits | AID 504327, 2011; also: % is scaled to controls: 0 for no effect and ±100 for the full control effect
#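 Compounds, pin-transferred from DMSO stocks, meet 20nM GCN5L2 for 15 min before the reaction begins with H3(1-25) peptide (75uM) and acetyl-CoA (70uM). Thiol-reactive ThioGlo1 reports CoA release over 20 min at room temperature.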
# APE1 inh: qHTS Assay for Inhibitors of the Human Apurinic/apyrimidinic Endonuclease 1 (APE1). recombinant APE1, TAMRA/BHQ-2 abasic DNA cleavage fluorescence. Potency, µM (series often up to 65.8 µM), for inactives: at the top dose activity change, negative = inhibition, most hits filed as inhibitors. 350,000 compounds, 0.35% hits. DNA repair nuclease/redox regulator APEX1 (Homo sapiens), P27695;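 also: plate controls were vehicle for no effect and reference inhibitor for full effect; nearly all actives have a fitted effect of over 55% in size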
#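 APE1 at 0.75 nM final was preincubated with compound 15 min at room temperature, then 50 nM double-stranded THF abasic-site substrate (5'-TAMRA/3'-BHQ-2) was added. Fluorescence (ex 525/em 598 nm) was read kinetically; third-minus-first read gave activity.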
# RECQ1 helicase: qHTS Assay for Inhibitors of RecQ-Like Dna Helicase 1 (RECQ1); ATP-dependent DNA helicase Q1 (Homo sapiens), P46063; RECQ1 DNA unwinding, red fluorescence kinetic read; Potency, µM (doses to about 57.3 µM), without a hit: at the top dose activity, negative = inhibition, hits mostly inhibitors; 240,000 compounds, 0.54% hits; AID 2549, 2010;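 also: plate controls were vehicle for no effect and no enzyme for full effect; nearly all actives have a fitted effect of over 30% in size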
#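 RECQ1T1 50 nM; forked duplex (20 bp + 30-nt ss tails) 200 nM, ATP 2 mM final; pH 8.0, 2 mM MgCl2, 2.5 ug/ml poly(dI-dC); 15 min compound preincubation; discontinuous kinetic read over 2 h at RT.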
# L3MBTL1 inh-1: qHTS Assay for the Inhibitors of L3MBTL1; Lethal(3)malignant brain tumor-like protein 1 (Homo sapiens), Q9Y468; AlphaScreen L3MBTL1–H3K9me1 peptide binding; Potency, µM (highest dose often 57.1 µM), for inactives: at the top dose activity, negative = inhibition, hits mostly inhibitors; 230,000 compounds, 0.66% hits; AID 485360, 2010; also: % is scaled to controls: 0 for no effect and ±100 for the full control effect; nearly all actives have a fitted effect of over 60% in size
#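 First, the protein-peptide complex forms for 30 min at room temperature (L3MBTL1 50 nM, biotinylated H3K9me1 peptide 75 nM). Next, compounds are pin-transferred and incubated 30 min. Finally, AlphaScreen beads are added and read after 30 min.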
# JMJD2E inh: qHTS Assay for Inhibitors of Human Jumonji Domain Containing 2E (JMJD2E) | Lysine-specific demethylase 4E (Homo sapiens), B2RXH2 | JMJD2E catalytic domain, FDH-coupled NADH fluorescence (FDH is formaldehyde dehydrogenase) | Potency, µM (titrated, usually from 57.1 µM), inactives show top-dose activity change, negative = inhibition, hits mostly inhibitors | 230,000 compounds, 1.6% hits; active = well fitted inhibition curve with a large enough effect, not every such curve was filed as active; inconclusive = small, poorly fitted or top-dose-only effect, or another doubt; inactive = no such curve, though single readings can be large or run the other way;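 also: 0% = wells with enzyme and -100% = buffer wells without enzyme; nearly all actives have a fitted effect of over 50% in size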
# Target sequence (B2RXH2 1-337 limits assumed): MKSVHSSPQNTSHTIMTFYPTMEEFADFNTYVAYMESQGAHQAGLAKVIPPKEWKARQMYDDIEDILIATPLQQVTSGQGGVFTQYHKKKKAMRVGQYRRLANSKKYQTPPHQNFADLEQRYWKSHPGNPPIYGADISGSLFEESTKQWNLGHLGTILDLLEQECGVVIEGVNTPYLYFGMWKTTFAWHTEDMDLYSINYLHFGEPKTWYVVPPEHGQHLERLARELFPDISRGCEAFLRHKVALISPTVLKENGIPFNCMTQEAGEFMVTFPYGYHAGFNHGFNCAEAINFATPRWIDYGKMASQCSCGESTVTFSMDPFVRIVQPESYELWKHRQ
# BLM inh: qHTS Assay for Inhibitors of Bloom's syndrome helicase (BLM). RecQ-like DNA helicase BLM (Homo sapiens), P54132. recombinant BLM DNA unwinding, fluorescence dequenching. Potency, µM (top dose mostly 56.1 µM), for the others: top-dose activity change, negative = inhibition, most hits filed as inhibitors. 350,000 compounds, 0.2% hits. AID 2528, 2010;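 also: plate controls were vehicle for no effect and no enzyme for full effect; nearly all actives have a fitted effect of over 35% in size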
# L3MBTL1 inh-2: qHTS Assay for the Inhibitors of L3MBTL1: Hit Validation; L3MBTL1 methyl-lysine binding inhibition, biochemical qHTS; 500 compounds, 91% hits; AID 540279, 2011; Potency, µM, most hits filed as inhibitors; shares compounds with L3MBTL1 inh-1; also: nearly all actives have a fitted effect of over 70% in size
# L3MBTL1 ctr: qHTS Assay for the Inhibitors of L3MBTL1: Hit Validationin AlphaScreen Counterscreen | shares compounds with L3MBTL1 inh-1 | Potency, µM (doses to about 57.1 µM), inactives show at the highest dose activity change, negative = inhibition, hits mostly inhibitors | 500 tested, under 10 active | AlphaScreen counterscreen, signal inhibition; also: 0% is about no effect
# The depositor's hits bear a star; i = inactive; ? = inconclusive; / = not tested or not shown. This excerpt belongs to a sample that is enriched for hits. Unless noted, calls follow the shape of the dose curve; as a rule, active = well fitted curve in the direction sought with a large enough effect; inconclusive = small, poorly fitted or top-dose-only effect, or another doubt; inactive = no such curve, though single readings can be large; an effect the other way counts as inactive or inconclusive. Potency is read from the fitted curve at half-maximal effect.
SMILES,GCN5L2 inh,APE1 inh,RECQ1 helicase,L3MBTL1 inh-1,JMJD2E inh,BLM inh,L3MBTL1 inh-2,L3MBTL1 ctr
Cc1ccc2scc(N3CCN(c4ccc(F)cc4)CC3)c(=O)c2c1,-12%,/,/,/,/,1%,/,/
CC1=CC2=NC(=O)/C(=C\c3cc(C)n(-c4ccccc4)c3C)C(=N)N2O1,0%,-10%,-2%,3%,-186%,1%,/,/
CCOC(=O)CN1C(=O)S/C(=C\c2ccc(-c3ccc(C(=O)O)c(Cl)c3)o2)C1=O,?,15µM*,/,28µM*,/,-2%,13*,-1%
Cc1ccc2c(CC(=O)OCC(=O)N(CC(C)C)c3c(N)n(Cc4ccccc4)c(=O)[nH]c3=O)coc2c1,-9%,-28%,/,32µM*,/,/,21*,9%
COC(=O)\C(C(C)=O)=C(/C=C/C=C/N(C)C)N(C)C,-6%,?,-16%,14µM*,-21%,3%,6.7*,19%
Cc1cc(C)c2nc(N3C(=O)C(O)=C(C(=O)c4ccco4)C3c3cccc(O)c3)sc2c1 (centres undefined),?,-17%,/,32µM*,/,/,24*,0%
CC1CCCN(C(=O)CSc2cnc3ccccc3n2)C1 (centres undefined),-1%,-4%,i,/,1%,-1%,/,/
CCOC(=O)c1c(C)oc2c1c(CN1CCN(CCO)CC1)c(O)c1ccccc12,-7%,-5%,-5%,/,?,-3%,/,/
Cc1ccc(C)c(/C(O)=C2/C(=O)C(=O)N(CCN3CCOCC3)C2c2ccco2)c1 (centres undefined),-4%,1%,0%,25µM*,?,6%,11*,6%
O=C(Nc1nc(-c2ccccn2)cs1)C1COc2ccccc2O1 (centres undefined),-4%,4%,3%,11µM*,7%,3%,12*,-65%
Cc1ccc(-n2c(C)nc3oc4ccccc4c(=O)c3c2=O)cc1,-23%,4%,4%,40µM*,1%,0%,27*,-2%
CC1CCN(C(=O)C2CCN(S(=O)(=O)c3ccc(-n4cnnn4)cc3)CC2)CC1,-10%,4%,/,/,/,-4%,/,/
Cc1cc(C)c2nc(N3C(=O)C(O)=C(C(=O)c4ccco4)C3c3ccc(O)cc3)sc2c1 (centres undefined),?,-11%,/,-16%,/,/,/,/
N#Cc1nc(COc2ccccc2Cl)oc1N1CCCC1,-5%,-2%,i,28µM*,-4%,-11%,?,?
CC[n+]1c(C)cc2c(sc3ccccc32)c1C,-4%,1%,i,?,?,47%,/,/
N#CC1(NC(=O)CN2c3cccc4cccc(c34)S2(=O)=O)CCCCC1,-1%,19%,/,-13%,/,/,/,/
COC(=O)C(Oc1ccc2c(-c3ccc(OC)cc3)cc(=O)oc2c1)c1ccccc1 (centres undefined),31%,-6%,-17%,-7%,?,-3%,/,/
